Laboratory results published in PubChem BioAssay (EPA / NIEHS).
“And” between values parts separate entries of the source, which are not always exact repeats. Identical values can stand only once. Inconclusive results are not listed. Some compounds were tested as several samples or in several runs, with calls that do not always agree. The source made the active and inactive calls. The calls were made as follows, unless noted: active = hit-call score of the fitted dose curve at least 0.9, where 1 is the maximum; inactive = score below 0.9.

Tests used:
[1] = target: Nuclear respiratory factor 1 (Homo sapiens) (UniProt Q16656); test: ATG_NRF1_CIS: Attagene CIS-FACTORIAL HepG2 Assay for human Nuclear Respiratory Factor 1 (NRF1) Orphan Gene (AID 2282987); settings: HepG2 NRF1 cis-element reporter, Attagene multiplex; actives raise or lower the signal
Summary of the method: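 Endogenous NRF1-driven reporter transcription measured in transiently transfected human HepG2 liver cells. Readout: reporter mRNA by RT-PCR and capillary electrophoresis with fluorescence detection, 24 h post-dosing. Gain or loss of signal fitted relative to DMSO baseline.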

[2] = ATG_NFI_CIS: Attagene CIS-FACTORIAL HepG2 Assay for human Nuclear Factor I (NFI) (AID 2282989); settings: HepG2 cis-regulatory reporter, NFI response element transcription; actives raise or lower the signal
Summary of the method: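 Multiplexed cis-reporter system in human HepG2 cells reports native TF activity as reporter mRNA induction 24 h post-dose. Fragments labelled with 6-FAM, HpaI-digested and resolved by capillary electrophoresis; activity fitted both directions versus DMSO.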

[3] = target: Myc proto-oncogene protein (Homo sapiens) (UniProt P01106); test: ATG_Myc_CIS: Attagene CIS-FACTORIAL HepG2 Assay for human Myelocytomatosis (Myc) Proto-Oncogene Transcription Factor (AID 2282990); settings: HepG2, Attagene cis-reporter transcription factor activity; actives raise or lower the signal
Summary of the method: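 Transiently transfected HepG2 cells bearing cis-promoter reporter units for endogenous transcription factors; 24 h exposure. Reporter mRNA measured by RT-PCR, 6-FAM primer extension, HpaI cut and capillary electrophoresis; bidirectional fit relative to DMSO.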

[4] = ATG_NF_kB_CIS: Attagene CIS-FACTORIAL HepG2 Assay for human Nuclear Factor Kappa B (NF-kB) (AID 2282991); settings: HepG2 Attagene cis-factorial NF-kB reporter mRNA; actives raise or lower the signal
Summary of the method: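 Read-out: reporter transcript levels quantified by RT-PCR plus capillary electrophoresis of 6-FAM-labelled, HpaI-cut fragments. Transfected HepG2 cells, 24 h compound exposure, endogenous NF-kB-driven cis element; gain or loss scored versus DMSO.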

[5] = ATG_NRF2_ARE_CIS: Attagene CIS-FACTORIAL HepG2 Assay for human Nuclear Factor Erythroid 2 Related Factor 2 (NFR2) response to Antioxidant Response Elements (ARE) (AID 2282992); settings: HepG2 Attagene ARE/NRF2 reporter, transcription factor activity; actives raise or lower the signal
Summary of the method: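 Endogenous transcription factor activity in human liver HepG2 cells is tracked via a cis-element-driven reporter within a multiplexed set. mRNA induction is read by RT-PCR and capillary electrophoresis after 24 h, with DMSO as baseline.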

[6] = target: Cellular tumor antigen p53 (Homo sapiens) (UniProt P04637); test: ATG_p53_CIS: Attagene CIS-FACTORIAL HepG2 Assay for human p53 Transcription Factor (AID 2282994); settings: HepG2 p53 cis-element reporter, Attagene mRNA; actives raise or lower the signal
Summary of the method: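 Steps: transfect HepG2 with multiplexed cis reporter constructs; dose chemicals 24 h; extract RNA, reverse-transcribe, PCR-amplify reporter sequences; FAM-label, HpaI-digest, resolve fragments by CE. Activity fitted both directions relative to DMSO.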

[7] = BSK_3C_TissueFactor: BioMAP Diversity Plus: 3C Assay for Tissue Factor Biomarker Activity (AID 2282997); settings: BioMAP 3C HUVEC, tissue factor biomarker readout; actives raise or lower the signal
Summary of the method: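 Tissue factor on primary human umbilical vein endothelium was read by ELISA 24 h after dosing, gain or loss relative to DMSO. Cytotoxicity ran alongside via SRB (0.1%, TCA-fixed, 560 nm).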

[8] = BSK_3C_uPAR: BioMAP Diversity Plus: 3C Assay for Urokinase-type plasminogen activator receptor (uPAR) Biomarker Activity (AID 2282998); settings: BioMAP 3C HUVEC, uPAR biomarker ELISA; actives raise or lower the signal
Summary of the method: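 Values derive from bidirectional curve fitting relative to DMSO, which served as baseline of activity. uPAR was measured by ELISA in human umbilical vein endothelial primary cultures 24 h after compound addition.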

[9] = BSK_3C_VCAM1: BioMAP Diversity Plus: 3C Assay for Vascular cell adhesion molecule 1 (VCAM1) Biomarker Activity (AID 2282999); settings: BioMAP 3C HUVEC, VCAM1 ELISA, cytokine-stimulated; actives raise or lower the signal
Summary of the method: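 HUVEC primary cells, 24 h compound exposure; VCAM-1 by ELISA; gain/loss of signal fitted bidirectionally vs DMSO baseline.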

[10] = BSK_4H_Eotaxin3: BioMAP Diversity Plus: 4H Assay for Eotaxin 3 Biomarker Activity (AID 2283000); settings: primary human endothelial cells (HUVEC); actives raise or lower the signal
Summary of the method: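 Human umbilical vein endothelial cells (BSK_4H system) dosed with test chemical; Eotaxin-3 (CCL26) measured by ELISA 24 h after dosing. Bidirectional curve fitting relative to DMSO negative control as baseline.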

[11] = target: human Peroxisome Proliferator-activated Receptor alpha (PPARa), PPARA (gene 5465) (UniProt Q07869); test: ATG_PPARa_TRANS: Attagene TRANS-FACTORIAL HepG2 Assay for human Peroxisome Proliferator-activated Receptor alpha (PPARa) (AID 2283001; active = hit-call score of the fitted dose curve at least 0.9, where 1 is the maximum)
Summary of the method: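 Transient HepG2 transfection, GAL4-UAS reporters, NR-Gal4 chimeras; 24 h compound exposure. Readout: reporter transcripts by RT-PCR, 6-FAM primer extension, HpaI digest, capillary electrophoresis. Positive direction vs DMSO baseline.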

[12] = target: human Peroxisome Proliferator-activated Receptor delta (PPARd), PPARD (gene 5467) (UniProt Q03181); test: ATG_PPARd_TRANS: Attagene TRANS-FACTORIAL HepG2 Assay for human Peroxisome Proliferator-activated Receptor delta (PPARd) (AID 2283002; active = hit-call score of the fitted dose curve at least 0.9, where 1 is the maximum)
Summary of the method: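 HepG2 cells transiently transfected with GAL4-UAS multiplexed reporter units driven by exogenous chimeric NR-GAL4 proteins; 24 h compound exposure. Reporter mRNA measured by RT-PCR, 6-FAM primer extension, HpaI digestion and capillary electrophoresis; gain of signal fitted relative to DMSO.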

[13] = read-out: Intercellular Adhesion Molecule 1 (ICAM1), ICAM1 (gene 3383); test: BSK_3C_ICAM1: BioMAP Diversity Plus: 3C Assay for Intercellular Adhesion Molecule 1 (ICAM1) Biomarker Activity (AID 2283003); settings: primary human endothelial cells (HUVEC); actives raise or lower the signal
Summary of the method: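 ELISA read-out of ICAM-1; HUVEC (primary human), 3C system, 24 h post-dosing; bidirectional fit vs DMSO baseline.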

[14] = BSK_3C_Proliferation: Cell Proliferation Assessment in the BioMAP Diversity Plus: 3C Assay (AID 2283006); settings: primary human endothelial cells (HUVEC);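 as to AC50: potency may reflect either rise or fall in cell number versus DMSO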
Summary of the method: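 HUVEC, sub-confluent; 48 h chemical exposure; 10% TCA fix, 0.1% SRB stain, A560 total protein. Gain or loss of signal fitted both directions vs DMSO control.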

[15] = target: Peroxisome proliferator-activated receptor gamma (Homo sapiens) (UniProt P37231); test: ATG_PPARg_TRANS: Attagene TRANS-FACTORIAL HepG2 Assay for human Peroxisome Proliferator-activated Receptor-gamma (PPARg) (AID 2283007; active = hit-call score of the fitted dose curve at least 0.9, where 1 is the maximum)
Summary of the method: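 Read-out: reporter mRNA induction, detected by fluorescence after RT-PCR and capillary electrophoresis. Transiently transfected human HepG2 liver cells carrying a chimeric NR-Gal4 construct were dosed for 24 h; activity was fitted upward relative to DMSO.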

[16] = target: Nuclear receptor subfamily 1 group I member 2 (Homo sapiens) (UniProt O75469); test: ATG_PXR_TRANS: Attagene TRANS-FACTORIAL HepG2 Assay for human Pregnane X Receptor (PXR) (AID 2283008; active = hit-call score of the fitted dose curve at least 0.9, where 1 is the maximum)
Summary of the method: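 HepG2 transfected (FuGene 6) with GAL4-UAS reporter units + PXR-Gal4 chimera; dosed 24 h. Total RNA → oligo(dT) RT → PCR → 6-FAM primer extension → HpaI cut → CE. Gain-of-signal vs DMSO.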

[17] = ATG_Oct_MLP_CIS: Attagene CIS-FACTORIAL HepG2 Assay for human Octamer-Binding Transcription Factor (Oct) (AID 2282993); settings: HepG2 Attagene cis-factorial Oct reporter, mRNA; actives raise or lower the signal
Summary of the method: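 After 24 h compound exposure, transfected HepG2 cells were lysed for total RNA; reporter-specific cDNA was PCR-amplified, fluorescently labelled and sized by capillary electrophoresis. Bidirectional curve fitting used DMSO as baseline.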

[18] = target: human Retinoic Acid Receptor gamma (RARg), RARG (gene 5916) (UniProt P13631); test: ATG_RARg_TRANS: Attagene TRANS-FACTORIAL HepG2 Assay for human Retinoic Acid Receptor gamma (RARg) (AID 2283009; active = hit-call score of the fitted dose curve at least 0.9, where 1 is the maximum)
Summary of the method: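 Readout: reporter transcript levels via RT-PCR, 6-FAM primer-extension labelling, HpaI digestion and capillary electrophoresis. Cells: HepG2 carrying transfected RARg-GAL4 chimera plus UAS reporter set. Dosing 24 h; DMSO negative control.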

[19] = target: Retinoic acid receptor alpha (Homo sapiens) (UniProt P10276); test: ATG_RARa_TRANS: Attagene TRANS-FACTORIAL HepG2 Assay for human Retinoic Acid Receptor alpha (RARa) (AID 2283005; active = hit-call score of the fitted dose curve at least 0.9, where 1 is the maximum)
Summary of the method: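 HepG2 transiently transfected with multiplex GAL4-UAS reporter units including a human RARa–GAL4 chimera; 24 h compound exposure. Reporter mRNA quantified by RT-PCR, 6-FAM labeling and capillary electrophoresis; gain of signal versus DMSO.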

[20] = target: human Retinoic Acid Receptor beta (RARb), RARB (gene 5915) (UniProt P10826); test: ATG_RARb_TRANS: Attagene TRANS-FACTORIAL HepG2 Assay for human Retinoic Acid Receptor beta (AID 2283004; active = hit-call score of the fitted dose curve at least 0.9, where 1 is the maximum)
Summary of the method: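 Induction of reporter mRNA from a chimeric RARb-Gal4 construct was measured by RT-PCR, FAM labelling, HpaI digestion and capillary electrophoresis. Measurements followed 24 h compound treatment of transiently transfected human HepG2 liver cells, with DMSO as baseline.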

Measured: AC50

Sequence of Nuclear respiratory factor 1 (Homo sapiens) (Q16656 whole entry, looked up): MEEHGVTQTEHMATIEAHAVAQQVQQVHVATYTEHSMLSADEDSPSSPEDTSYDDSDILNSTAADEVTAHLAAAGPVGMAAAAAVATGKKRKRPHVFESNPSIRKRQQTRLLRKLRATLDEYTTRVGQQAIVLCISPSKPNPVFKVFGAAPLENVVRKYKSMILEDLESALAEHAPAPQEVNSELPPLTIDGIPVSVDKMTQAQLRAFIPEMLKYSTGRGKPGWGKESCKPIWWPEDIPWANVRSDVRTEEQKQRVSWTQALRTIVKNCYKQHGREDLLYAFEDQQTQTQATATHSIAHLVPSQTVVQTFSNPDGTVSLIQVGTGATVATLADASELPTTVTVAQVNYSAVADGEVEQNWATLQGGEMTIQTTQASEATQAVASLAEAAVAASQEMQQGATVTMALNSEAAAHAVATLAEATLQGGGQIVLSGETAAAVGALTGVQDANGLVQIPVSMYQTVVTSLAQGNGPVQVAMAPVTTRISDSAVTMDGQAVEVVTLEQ
Sequence of Peroxisome proliferator-activated receptor gamma (Homo sapiens) (P37231 whole entry, looked up, the tested form may be a part): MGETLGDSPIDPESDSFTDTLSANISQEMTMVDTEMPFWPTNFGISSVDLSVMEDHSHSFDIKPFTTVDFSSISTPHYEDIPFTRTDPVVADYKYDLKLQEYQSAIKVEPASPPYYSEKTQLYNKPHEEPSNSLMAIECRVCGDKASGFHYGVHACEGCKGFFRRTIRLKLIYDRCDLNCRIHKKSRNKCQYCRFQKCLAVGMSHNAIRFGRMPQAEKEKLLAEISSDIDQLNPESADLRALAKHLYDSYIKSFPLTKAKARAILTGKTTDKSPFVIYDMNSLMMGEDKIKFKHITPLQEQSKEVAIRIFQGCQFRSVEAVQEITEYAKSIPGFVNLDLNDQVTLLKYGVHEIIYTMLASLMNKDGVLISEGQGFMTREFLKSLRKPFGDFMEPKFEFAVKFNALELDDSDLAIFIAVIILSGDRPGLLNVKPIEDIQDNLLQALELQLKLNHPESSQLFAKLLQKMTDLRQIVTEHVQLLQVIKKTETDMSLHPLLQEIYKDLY
Sequence of human Peroxisome Proliferator-activated Receptor alpha (PPARa), PPARA (gene 5465) (Q07869 whole entry, looked up, the tested form may be a part): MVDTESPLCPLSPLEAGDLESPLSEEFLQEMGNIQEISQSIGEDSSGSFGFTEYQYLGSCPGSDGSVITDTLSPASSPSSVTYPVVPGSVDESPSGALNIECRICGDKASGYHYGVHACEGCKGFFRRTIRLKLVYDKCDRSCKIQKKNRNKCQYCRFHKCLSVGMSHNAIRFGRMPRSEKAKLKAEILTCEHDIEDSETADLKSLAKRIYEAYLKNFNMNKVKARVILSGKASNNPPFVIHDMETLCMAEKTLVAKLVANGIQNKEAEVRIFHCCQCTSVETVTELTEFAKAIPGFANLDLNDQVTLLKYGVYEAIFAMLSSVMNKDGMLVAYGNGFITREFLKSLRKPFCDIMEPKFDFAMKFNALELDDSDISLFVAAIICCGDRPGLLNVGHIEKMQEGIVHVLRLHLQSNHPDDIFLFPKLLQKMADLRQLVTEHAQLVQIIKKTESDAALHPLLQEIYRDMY
Sequence of Myc proto-oncogene protein (Homo sapiens) (P01106 whole entry, looked up): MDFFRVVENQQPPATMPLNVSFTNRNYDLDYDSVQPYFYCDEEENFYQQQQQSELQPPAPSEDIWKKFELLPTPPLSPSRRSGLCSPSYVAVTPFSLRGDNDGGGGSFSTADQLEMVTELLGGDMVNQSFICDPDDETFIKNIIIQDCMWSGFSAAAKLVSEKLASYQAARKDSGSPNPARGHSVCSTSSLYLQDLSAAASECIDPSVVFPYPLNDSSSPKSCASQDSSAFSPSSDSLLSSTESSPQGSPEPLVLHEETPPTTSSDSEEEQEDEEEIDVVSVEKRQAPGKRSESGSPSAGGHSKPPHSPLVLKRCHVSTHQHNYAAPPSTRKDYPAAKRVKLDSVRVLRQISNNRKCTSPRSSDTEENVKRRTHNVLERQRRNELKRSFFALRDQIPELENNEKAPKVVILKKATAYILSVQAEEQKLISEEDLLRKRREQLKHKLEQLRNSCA
Sequence of Cellular tumor antigen p53 (Homo sapiens) (P04637 whole entry, looked up, the tested form may be a part): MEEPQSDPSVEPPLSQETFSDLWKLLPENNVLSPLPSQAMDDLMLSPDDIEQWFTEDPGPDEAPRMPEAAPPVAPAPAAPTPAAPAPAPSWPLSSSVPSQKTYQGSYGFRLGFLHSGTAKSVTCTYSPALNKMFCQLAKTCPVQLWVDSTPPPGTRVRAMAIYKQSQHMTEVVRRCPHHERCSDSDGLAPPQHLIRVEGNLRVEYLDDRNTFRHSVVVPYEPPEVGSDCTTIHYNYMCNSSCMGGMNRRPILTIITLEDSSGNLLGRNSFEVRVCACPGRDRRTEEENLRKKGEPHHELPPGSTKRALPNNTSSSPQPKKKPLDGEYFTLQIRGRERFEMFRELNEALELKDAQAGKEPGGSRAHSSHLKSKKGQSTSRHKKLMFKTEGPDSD
Sequence of human Peroxisome Proliferator-activated Receptor delta (PPARd), PPARD (gene 5467) (Q03181 whole entry, looked up, the tested form may be a part): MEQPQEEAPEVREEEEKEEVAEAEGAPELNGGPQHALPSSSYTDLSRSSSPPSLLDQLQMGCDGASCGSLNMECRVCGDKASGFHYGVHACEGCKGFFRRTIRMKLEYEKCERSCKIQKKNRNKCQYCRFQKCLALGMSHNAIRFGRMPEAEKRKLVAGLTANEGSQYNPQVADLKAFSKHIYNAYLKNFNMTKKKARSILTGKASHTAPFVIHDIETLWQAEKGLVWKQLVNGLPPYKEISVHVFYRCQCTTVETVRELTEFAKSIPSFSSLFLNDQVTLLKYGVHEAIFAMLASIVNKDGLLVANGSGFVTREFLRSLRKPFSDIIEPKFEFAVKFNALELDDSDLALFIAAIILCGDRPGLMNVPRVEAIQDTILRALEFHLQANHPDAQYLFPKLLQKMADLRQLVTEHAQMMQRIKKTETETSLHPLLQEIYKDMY
Sequence of human Retinoic Acid Receptor gamma (RARg), RARG (gene 5916) (P13631 whole entry, looked up, the tested form may be a part): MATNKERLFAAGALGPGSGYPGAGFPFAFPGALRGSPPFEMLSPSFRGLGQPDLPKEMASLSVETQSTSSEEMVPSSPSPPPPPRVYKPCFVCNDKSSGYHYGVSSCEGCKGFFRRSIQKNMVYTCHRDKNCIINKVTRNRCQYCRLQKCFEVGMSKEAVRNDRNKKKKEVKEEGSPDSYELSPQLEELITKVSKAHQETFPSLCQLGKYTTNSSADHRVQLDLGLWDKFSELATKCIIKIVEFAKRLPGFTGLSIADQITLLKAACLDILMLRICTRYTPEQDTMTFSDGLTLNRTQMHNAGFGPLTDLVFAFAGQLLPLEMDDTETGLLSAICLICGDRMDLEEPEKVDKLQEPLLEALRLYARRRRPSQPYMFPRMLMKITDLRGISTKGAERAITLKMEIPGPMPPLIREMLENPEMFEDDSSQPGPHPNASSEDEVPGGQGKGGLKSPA
Sequence of Nuclear receptor subfamily 1 group I member 2 (Homo sapiens) (O75469 whole entry, looked up, the tested form may be a part): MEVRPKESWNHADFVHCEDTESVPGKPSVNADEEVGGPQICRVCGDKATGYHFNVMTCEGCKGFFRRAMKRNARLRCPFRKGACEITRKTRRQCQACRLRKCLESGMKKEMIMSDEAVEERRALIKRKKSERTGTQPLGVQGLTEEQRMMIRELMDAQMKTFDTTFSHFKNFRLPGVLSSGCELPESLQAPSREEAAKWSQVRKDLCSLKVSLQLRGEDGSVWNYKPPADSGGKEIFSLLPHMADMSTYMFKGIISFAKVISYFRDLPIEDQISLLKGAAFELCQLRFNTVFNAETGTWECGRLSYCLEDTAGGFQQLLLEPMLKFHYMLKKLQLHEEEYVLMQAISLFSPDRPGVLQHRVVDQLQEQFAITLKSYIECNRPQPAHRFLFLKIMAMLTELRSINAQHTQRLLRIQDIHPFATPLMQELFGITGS
Sequence of Retinoic acid receptor alpha (Homo sapiens) (P10276 whole entry, looked up, the tested form may be a part): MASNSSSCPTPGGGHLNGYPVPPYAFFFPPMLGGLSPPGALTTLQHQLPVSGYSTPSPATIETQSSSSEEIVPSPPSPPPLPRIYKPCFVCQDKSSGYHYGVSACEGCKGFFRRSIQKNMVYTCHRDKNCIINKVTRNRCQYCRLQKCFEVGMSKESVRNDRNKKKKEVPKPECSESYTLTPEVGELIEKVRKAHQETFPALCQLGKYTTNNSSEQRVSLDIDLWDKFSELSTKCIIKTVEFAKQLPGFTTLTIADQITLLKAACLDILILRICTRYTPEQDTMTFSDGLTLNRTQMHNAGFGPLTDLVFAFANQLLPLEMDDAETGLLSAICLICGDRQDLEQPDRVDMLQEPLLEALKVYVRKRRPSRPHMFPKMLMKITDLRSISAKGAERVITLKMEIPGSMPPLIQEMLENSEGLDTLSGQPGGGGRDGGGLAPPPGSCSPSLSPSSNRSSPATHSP
Sequence of human Retinoic Acid Receptor beta (RARb), RARB (gene 5915) (P10826 whole entry, looked up, the tested form may be a part): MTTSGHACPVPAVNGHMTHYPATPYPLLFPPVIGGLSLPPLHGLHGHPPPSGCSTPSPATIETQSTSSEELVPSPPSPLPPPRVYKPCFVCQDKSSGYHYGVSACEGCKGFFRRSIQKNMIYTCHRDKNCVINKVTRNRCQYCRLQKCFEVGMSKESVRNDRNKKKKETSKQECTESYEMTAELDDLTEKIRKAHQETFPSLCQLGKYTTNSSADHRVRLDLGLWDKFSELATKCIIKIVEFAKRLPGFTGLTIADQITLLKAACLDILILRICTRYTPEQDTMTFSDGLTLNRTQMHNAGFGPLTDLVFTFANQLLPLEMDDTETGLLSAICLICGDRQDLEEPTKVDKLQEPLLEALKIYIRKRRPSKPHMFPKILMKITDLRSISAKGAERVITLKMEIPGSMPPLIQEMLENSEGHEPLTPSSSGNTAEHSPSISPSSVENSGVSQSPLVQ

FC(F)(F)C(F)(F)C(F)(F)C(F)(F)C(F)(F)C(F)(F)CCS
not listed: [17] | [18] | [19] | [20]
inactive: all other assays above

O=P(O)(O)OCCC(F)(F)C(F)(F)C(F)(F)C(F)(F)C(F)(F)C(F)(F)F
not listed: [6] | [11] | [15] | [18] | [19] | [20]
inactive: all other assays above

O=C(CC(=O)C(F)(F)C(F)(F)F)C(F)(F)F
inactive: [1] | [2] | [3] | [4] | [17] | [7] | [8] | [9] | [10] | [11] | [12] | [13] | [14] | [16] | [18]
active: [4] 150 µM | [5] 94.6 µM and 109 µM | [15] 76.1 µM and 61.2 µM

FC(F)(F)C(F)(F)C(F)(F)C(F)(F)C(F)(F)C(F)(F)C(F)(F)C(F)(F)F
not listed: [17] | [20]
inactive: all other assays above

CCCCOc1ccc(N)cc1
inactive: [1] | [2] | [3] | [4] | [5] | [17] | [15] | [16]

C#C[C@]1(O)CC[C@H]2[C@@H]3CCc4cc(OC)ccc4[C@H]3CC[C@@]21C
active: [5] 18 µM | [10] 2.22 µM | [14] 31.1 µM | [16] 4.66 µM
not listed: [6] | [12] | [19]
inactive: all other assays above

O=C(O)C(F)(F)C(F)(F)C(F)(F)C(F)(F)F
not listed: [12] | [19] | [20]
inactive: all other assays above
